Measurements taken from PubChem BioAssay AID651997 (Sanford-Burnham Center for Chemical Genomics, 2013).
In all, about 2,400 compounds went through this assay and about 700 (29%) were called active.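 Rule for the calls: active = inhibition of at least 50%; inactive = the rest.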 Not all results are given here.

target: G-protein coupled receptor 183 (Homo sapiens) (UniProt P32249); assay: repeat testing of EBI2 arrestin blockers – cell-based, single concentration, luminescence, 7a,25-OHC stimulation, confirmation (AID 651997); details: EBI2 beta-arrestin luminescence, 7a,25-OHC antagonism; at 5 µM; active compounds read high
Sequence (P32249 whole entry, looked up): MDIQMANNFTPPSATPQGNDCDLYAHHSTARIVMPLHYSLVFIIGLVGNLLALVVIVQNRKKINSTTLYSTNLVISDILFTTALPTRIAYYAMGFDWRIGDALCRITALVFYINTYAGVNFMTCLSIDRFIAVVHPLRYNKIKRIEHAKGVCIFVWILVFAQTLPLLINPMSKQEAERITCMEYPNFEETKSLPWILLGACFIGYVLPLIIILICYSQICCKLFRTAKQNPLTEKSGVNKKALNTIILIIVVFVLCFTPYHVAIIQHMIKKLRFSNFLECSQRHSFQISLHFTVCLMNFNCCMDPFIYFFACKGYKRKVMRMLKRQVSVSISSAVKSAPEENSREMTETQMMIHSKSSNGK

| Compound | inhibition |
| --- | --- |
| O=C(c1cc2cc(F)ccc2[nH]1)N1CCN(c2ccc(F)cc2)CC1 | 43.5% (inactive) |
| Cc1cccc(OCC(O)CN2CCN(S(=O)(=O)c3ccc(C)cc3C)CC2)c1 (centres undefined) | 35.6% (inactive) |
| O=C(NNC(=O)c1ccc2ccccc2c1)c1ccc(Cl)cc1 | 26.7% (inactive) |
| O=C(NCCCc1ccccc1)C1CCC(=O)N(CCc2ccc(Cl)cc2)C1 (centres undefined) | 41.6% (inactive) |
| COc1ccc2cc(C3=CC(=O)C[C@H](c4ccc5c(c4)OCO5)C3)ccc2c1 | 51.4% (active) |
| COc1ccc(C(=O)/C=C/c2ccc(OC3CSC3)cc2)cc1 | 25.8% (inactive) |
| Cc1cccc(N=C2NC(=O)/C(=C/c3cn(C)c4ccccc34)S2)c1 | 33.9% (inactive) |
| O=C(Nc1ccc(S(=O)(=O)N2CCCCC2)cc1)C1CC(=O)N(c2ccc(F)cc2)C1 (centres undefined) | 17.5% (inactive) |
| O=C(CCc1ccccc1)NNC(=O)COc1ccc(Cl)cc1 | 17.4% (inactive) |
| COc1ccc(C(c2nnnn2C2CCCC2)N2CCN(C/C=C/c3ccccc3)CC2)cc1 (centres undefined) | 39.9% (inactive) |
| Cc1ccc(S(=O)(=O)N2CCN(C(=O)CSc3cc(C)ccc3C)CC2)c(C)c1 | 33.4% (inactive) |
| Cc1cccc(N2CCN(C(=O)c3cc4c(=O)[nH]c5ccccc5c4n3C)CC2)c1C | 75.1% (active) |
| Cc1nc2ccc(C(=O)N3CCN(c4ccccc4)CC3)cc2s1 | 40.5% (inactive) |
| Fc1ccc(N2CCN(Cc3cnc(Oc4ccc(Br)cc4)s3)CC2)cc1 | 40.8% (inactive) |
| N#Cc1ccc(C(c2nnnn2CCc2ccccc2)N2CCCCCC2)cc1 (centres undefined) | 34.1% (inactive) |
| O=C(CCNS(=O)(=O)c1ccccc1)NCCSc1ccc(Br)cc1 | 12.7% (inactive) |
| CC1CCc2sc3nc(N4CCN(CCO)CC4)n4ncnc4c3c2C1 (centres undefined) | 67.9% (active) |
| Cc1ccc(SCC(=O)N2CCN(c3ccc(F)cc3)CC2)cc1 | 33.8% (inactive) |
| COc1ccc(-c2cc(NC=O)c3ncc(-c4cccc(C(=O)N(C)C)c4)n3c2)c(OC)c1 | 23.2% (inactive) |
| COc1ccc([C@H]2CC(=O)C=C(c3ccc(C)cc3)C2)cc1 | 56.3% (active) |
| O=C(/C=C/c1cccc([N+](=O)[O-])c1)N1CCN(Cc2ccccc2)CC1 | 29.4% (inactive) |
| FC(F)(F)Oc1ccccc1C(c1nnnn1C1CCCCC1)N1CCN(C/C=C/c2ccccc2)CC1 (centres undefined) | 23% (inactive) |
| CCN(CC(=O)NCc1cccs1)C(=O)/C=C/c1ccc(C)cc1 | 85.2% (active) |
| O=C(c1cc2ccccc2s1)N1CCN(c2ccccn2)CC1 | 55.7% (active) |
| O=C(NCCNc1ccc([N+](=O)[O-])cc1)c1cccc2c(Br)cccc12 | 38% (inactive) |
| Cc1cc(OCC(=O)N2CCN(c3ncccn3)CC2)ccc1Cl | 50.9% (active) |
| CCC(c1nnc(SCC(=O)NNC(=O)c2ccccc2)n1Cc1ccccc1)N(C)C (centres undefined) | 35.9% (inactive) |

| Compound | inhibition |
| --- | --- |
| Cc1ccc2oc(=O)c3cnn(CC(=O)N4CCCCCC4)c3c2c1 | 31% (inactive) |
| COc1ccc(-c2cn(-c3ccc(OC)cc3)c(=S)[nH]2)cc1 | 68% (active) |
| COc1ccc(N(CC(=O)Nc2cc(OC)ccc2OC)S(=O)(=O)c2c(C)noc2C)cc1 | 21.2% (inactive) |
| COc1cccc(-c2cc(C(=O)N3CCN(c4ccccc4OC)CC3)no2)c1 | 42.9% (inactive) |
| N#Cc1ccc(C2=CC(=O)C[C@H](c3ccc(Cl)cc3)C2)cc1 | 53.7% (active) |
| CCOC(=O)N1CCN(C(=O)CSc2ccc(Cl)cc2)CC1 | 80.2% (active) |
| O=C(c1ccc(-n2cnnn2)cc1)N1CCN(C(c2ccccc2)c2ccccc2)CC1 | 55.9% (active) |
| O=C(COc1ccc2c(c1)CCC2)N1CCN(c2ccc(F)cc2)CC1 | 25% (inactive) |
| O=C(COc1ccc2ccccc2c1)N1CCN(C(=O)c2cccs2)CC1 | 61% (active) |
| Cc1cc(OCCOc2cccc3cccnc23)c(C)cc1Cl | 38.3% (inactive) |
| CC(C)Cn1c(N2CCN(C(=O)/C=C/c3ccccc3)CC2)nc2ccccc21 | 41.6% (inactive) |
| Cc1cc(C)cc(Oc2nc3c(C)cccn3c(=O)c2/C=C(\C#N)C(=O)NC2CCS(=O)(=O)C2)c1 (centres undefined) | 44.9% (inactive) |
| O=c1[nH]c(CN2CCN(S(=O)(=O)c3ccc4c(c3)OCCO4)CC2)nc2sc3c(c12)CCCC3 | 27.9% (inactive) |
| CCOC(=O)N1CCN(C(=O)COc2ccc(Br)cc2)CC1 | 75.6% (active) |
| O=C(CC(c1ccccc1)c1ccccc1)NCC(O)c1ccc([N+](=O)[O-])cc1 (centres undefined) | 32.1% (inactive) |
| c1ccc(C(c2ccccc2)N2CCN(Cc3nnnn3C3CCCCC3)CC2)cc1 | 34% (inactive) |
| Cc1cc(Cl)c2oc(C(=O)N3CCC(O)(c4ccccc4)CC3)c(C)c2c1 | 43.3% (inactive) |
| CCOC(=O)C1CCN(C(=O)COc2cc(C)c(Br)c(C)c2)CC1 | 59% (active) |
| CCOc1ccc(CCN2C(=S)N([C@@H](CC(C)C)CN3CCC[C@@H]3CN3C(=S)NC[C@@H]3Cc3ccc(O)cc3)C[C@@H]2Cc2ccc(O)cc2)cc1 | 26.9% (inactive) |
| CCN1CCN(C(=O)CSc2ccc(C)cc2)CC1 | 27.6% (inactive) |
| COc1ccc(NC(=O)N2CCC(Cc3ccccc3)CC2)cc1 | 55% (active) |
| CCOc1ccc(C(C)=O)cc1COC(=O)c1cnc(Cl)c(Cl)c1 | 14.3% (inactive) |
| Cc1cccc(C)c1-n1nnnc1C(CCc1ccccc1)N1CCN(C/C=C/c2ccccc2)CC1 (centres undefined) | 8.65% (inactive) |
| O=C(NCc1ccc(Cl)cc1)c1cc(=O)nc2sc(-c3ccccc3)nn12 | 36% (inactive) |
| Cc1cs/c(=N\N=C\c2ccc(O)cc2)n1Cc1ccco1 | 34.7% (inactive) |
| COc1cc(/C=C(\C#N)C(=O)Nc2ccc3ccccc3c2)c([N+](=O)[O-])cc1OC | 48.2% (inactive) |
| CC1(Cc2ccccc2C#N)C(=O)Nc2ccc(-c3ccc4[nH]ccc4c3)cc21 (centres undefined) | 31.6% (inactive) |
